Source: PubChem (National Center for Advancing Translational Sciences (NCATS))
PI5P4Ka inh = inhibitors of human PI5P4K alpha. 1.2% of 330,000 active. PI5P4Kalpha enzyme, ADP-Glo luminescence, 60 min; stronger effect = lower value. max response, %. P48426; active means max response of -50% or lower; inconclusive means between -30% and -50%; inactive means -30% or higher; further: value at the top dose of about 77 µM; on the % scale 0 is the no-effect control and ±100 the full control effect
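Single end-point luminescence (ADP-Glo) quantified ADP from PI5P4Kalpha turnover; ATP 5 microM final, 1 h at RT, 0.1% CHAPS and 0.28 mM EGTA in HEPES pH 7.4.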
VDR inhibitor = vitamin D3 receptor (human) inhibition; P11473; VDR-SRC2-3 peptide fluorescence polarization, 2 h; Potency, µM, for the others: max response, negative = inhibition, actives largely listed as inhibitors; 0.93% of 400,000 active; AID 504847; further: potency means the concentration at half of the fitted maximal effect; on the % scale 0 is the no-effect control and ±100 the full control effect
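Inhibition of the VDR/SRC2-3 peptide interaction is quantified by fluorescence polarization. Compounds (23 nl, pintool) incubate with the reagents for 2 hours at ambient room temperature.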
Rango-impB inh = inhibitors of Rango-importin beta complex formation; Potency, µM (doses to about 92.2 µM), without a hit: at the top dose inhibition of complex formation; 0.031% of 340,000 active; Rango CFP/YFP FRET sensor + importin beta, 45 min; Q14974; calls by dose curve;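 further: potency means the concentration at half of the fitted maximal effect; 0% = DMSO wells and 100% = buffer wells lacking importin beta; nearly all actives have a fitted effect of over 15% in size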
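FRET biosensor (snurportin 1 IBB flanked by EYFP and cerulean), 50 nM, with compound 5 min, then 0.125 microM importin beta in PBS, 1 mM DTT, 0.02% Tween-20, 0.1% BSA. CFP/YFP ratio read after 45 min at room temperature; pre-read flags interference.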
PLK1 PBD inh = blocks phosphopeptide binding to human PLK1 polo-box domain; P53350; Plk1 PBD binding of FITC phosphopeptide, fluorescence polarization; Potency, µM, inactives show max response, negative = inhibition, hits mostly inhibitors; 2.8% of 360,000 active; AID 720504; further: potency means the concentration at half of the fitted maximal effect; series mostly up to about 57 µM; on the % scale 0 is the no-effect control and ±100 the full control effect; nearly all actives have a fitted effect of over 65% in size
GCN5L2 inh = inhibitors of human GCN5L2 histone acetyltransferase | GCN5L2 HAT assay, ThioGlo1 CoA-SH fluorescence | Potency, µM (top dose mostly 58.9 µM), for inactives: at the top dose activity change, negative = inhibition, hits mostly inhibitors | 0.21% of 390,000 active; further: potency means the concentration at half of the fitted maximal effect; on the % scale 0 is the no-effect control and ±100 the full control effect
Target sequence (Q92830 whole entry, looked up): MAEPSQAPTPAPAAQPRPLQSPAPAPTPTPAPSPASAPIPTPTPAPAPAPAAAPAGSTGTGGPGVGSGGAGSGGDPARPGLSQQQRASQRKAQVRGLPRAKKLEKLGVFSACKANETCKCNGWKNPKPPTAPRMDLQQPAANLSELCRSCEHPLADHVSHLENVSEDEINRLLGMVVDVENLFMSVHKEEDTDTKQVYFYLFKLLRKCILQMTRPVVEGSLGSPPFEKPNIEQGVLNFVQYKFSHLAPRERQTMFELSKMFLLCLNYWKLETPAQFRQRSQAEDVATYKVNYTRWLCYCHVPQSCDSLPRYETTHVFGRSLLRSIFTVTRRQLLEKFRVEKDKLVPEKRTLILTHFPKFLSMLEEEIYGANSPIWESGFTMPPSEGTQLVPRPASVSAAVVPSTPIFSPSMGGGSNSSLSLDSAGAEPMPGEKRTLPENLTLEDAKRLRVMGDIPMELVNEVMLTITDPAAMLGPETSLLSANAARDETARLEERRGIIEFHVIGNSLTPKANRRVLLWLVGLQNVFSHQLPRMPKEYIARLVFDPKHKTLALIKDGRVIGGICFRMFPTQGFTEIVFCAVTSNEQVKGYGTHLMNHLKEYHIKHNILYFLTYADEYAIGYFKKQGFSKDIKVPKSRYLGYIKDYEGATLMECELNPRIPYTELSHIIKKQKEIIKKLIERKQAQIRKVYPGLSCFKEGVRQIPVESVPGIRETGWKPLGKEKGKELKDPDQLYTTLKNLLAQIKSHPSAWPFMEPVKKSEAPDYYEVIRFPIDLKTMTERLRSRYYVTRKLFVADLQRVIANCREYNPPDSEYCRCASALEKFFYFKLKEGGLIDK
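Fluorescence readout, Ex340nm/Em540nm: ThioGlo1 (50uM final) reacts with free CoA thiol released as 20nM GCN5L2 acetylates H3(1-25) peptide (75uM) using acetyl-CoA (70uM). Compound and enzyme sat 15 min beforehand; 20 min room-temperature reaction.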
Rango dissoc inh = inhibition of RanGTP-driven Rango-importin beta dissociation. Potency, µM (titrated, usually from 46.1 µM), for the others: at the highest dose activity change, negative = inhibition. AID 540253. O95149+P62826. Biochemical FRET Rango-importin beta, RanGTP-induced dissociation. 0.071% of 340,000 active; calls by dose curve; further: potency means the concentration at half of the fitted maximal effect; % of control where 0% means no effect; nearly all actives have a fitted effect of over 45% in size
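Recombinant Rango FRET biosensor (EYFP–snurportin 1 IBB–cerulean CFP10) at 0.1 uM premixed with 0.25 uM importin beta in PBS, 1 mM DTT, 0.02% Tween-20, 0.1% BSA. Compound added 5 min; RanGTP-RCC1 (0.6 uM Ran, 2 mM GTP, 0.2 uM RCC1) then triggers release, read at 45 min.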
* = called active by the depositor; ? = inconclusive; nt = not tested or not shown. A selection: hits, their analogues and other compounds. The true share with any hit is near 3.6%. Unless noted, the call rests on the fitted dose curve; in most records, active means well fitted curve in the direction sought with a large enough effect; inconclusive means small, poorly fitted or top-dose-only effect, or another doubt; inactive means no such curve, though single readings can be large; an effect the other way counts as inactive or inconclusive.

SMILES	PI5P4Ka inh	VDR inhibitor	Rango-impB inh	PLK1 PBD inh	GCN5L2 inh	Rango dissoc inh
CCc1ccc(/C=C(/C#N)C(N)=S)s1	-1	12%	3%	-18%	-5%	4%
Cc1ccc(N2CCN(C(=S)c3ccc(-c4cccc([N+](=O)[O-])c4)o3)CC2)cc1	-10	?	2%	30µM*	9%	6%
COc1ccc(CN=Cc2c(O)[nH]c3ccccc23)cc1	-20	-7%	-2%	21µM*	-6%	-1%
CCOC(=O)C1(C)NC(c2ccccc2F)C2C(=O)N(c3cccc(C(C)=O)c3)C(=O)C21 (stereo unspecified)	?	25µM*	-3%	3.8µM*	-3%	4%
O=C(O)c1cccc(S(=O)(=O)NCCc2ccccc2)c1	4	-14%	0%	30µM*	-4%	-12%
Cc1cc(C)c(NC(=O)C2CCN(c3nc4ccccc4n4cccc34)CC2)c(C)c1	nt	-6%	nt	nt	-4%	nt
CC(=O)c1cccc(S(=O)(=O)NC2CCSc3ccccc32)c1 (stereo unspecified)	-22	-10%	3%	27µM*	-4%	22%
CSc1ccc(-c2sc(Nc3cccc4ccccc34)n[n+]2-c2ccccc2)cc1	-9	79µM*	-3%	?	-8%	1%
CC(C)Oc1ccc(CNC(=O)C2CCN(C(=O)N3CCOc4ccc(Cl)cc43)CC2)cc1	nt	8%	nt	nt	-11%	nt
COC(=O)/C=C\C(C#N)(C#N)N=Cc1ccc(OC)cc1	1	13µM*	?	9.5µM*	nt	-15%
O=C(OC(C(=O)Nc1ccc(Cl)cc1C(F)(F)F)c1ccccc1)c1c(Cl)cccc1Cl (stereo unspecified)	-6	?	-1%	30µM*	-9%	1%
O=C(CCNC(=O)c1ccccc1)Nc1cccnc1	?	-11%	0%	27µM*	-2%	-7%
O=C(NC(Sc1ccc(Cl)cc1)C(=O)O)c1ccccc1 (stereo unspecified)	9	nt	nt	13µM*	nt	nt
O=C(CCN1CCOCC1)c1ccc2c(c1)OCCO2	2	56µM*	3%	?	-1%	-10%
CCOC(=O)c1c(NC(=O)c2nc(S(C)(=O)=O)ncc2Cl)sc(C(C)=O)c1C	nt	-29%	nt	nt	-3%	nt
c1ccc2nc3c(cc2c1)CCCCC3	?	?	0%	3.4µM*	0%	-22%
CCOC(=O)C1=C(C)N(CCCC(=O)O)C(=O)NC1c1ccccc1 (stereo unspecified)	-57*	-20%	1%	-8%	nt	-26%
CC(=O)N1CC=C2C(C#N)=C(N)C(C#N)(C#N)[C@H](c3ccoc3)[C@H]2C1	nt	-24%	?	-12%	-6%	?
COc1ccccc1C1CC(=O)Oc2cc(C)c(Cl)cc21 (stereo unspecified)	4	?	-1%	-8%	-12%	4%
COc1ccc(N2C(=O)c3ccccc3S2(=O)=O)cc1	6	-11%	7%	-15%	14%	29%
NC(=O)C1CCN(C(=O)CSc2nc3ccccc3s2)CC1	2	-17%	0%	?	-1%	7%
CSc1ccccc1NC(=O)CN1CCCCC1C (stereo unspecified)	12	-4%	2%	21µM*	3%	?
Cc1cc(Nc2ccccc2)nc2cc(O)ccc12	0	6%	?	-9%	-5%	7.3µM*
Cc1cccc(CN2CCN(CC(=O)NCCc3ccc(Cl)cc3)C2=O)c1	nt	42%	nt	nt	-22%	nt
CN(C)c1ccc(-c2nc(-n3ccnc3)c3ccccc3n2)cc1	nt	25µM*	nt	nt	-30%	nt
SMILES	PI5P4Ka inh	VDR inhibitor	Rango-impB inh	PLK1 PBD inh	GCN5L2 inh	Rango dissoc inh
NN1C(=O)c2cccc3c(C(=O)O)ccc(c23)C1=O	-64*	-21%	2%	-12%	-8%	6%
Cc1ccc(CCNC(=O)c2cccc(Nc3nc4ccccc4nc3-n3nc(C)cc3C)c2)cc1	nt	-15%	nt	nt	-6%	nt
CCCCC(=O)OCc1cc(=O)n2nc(C3CCCCC3)sc2n1	nt	4%	nt	nt	11%	nt
N#Cc1cccc(S(=O)(=O)N2CCN(S(=O)(=O)c3ccc4c(c3)OCCO4)CC2)c1	nt	7%	nt	nt	nt	nt
O=C1/C(=C/c2cccc([N+](=O)[O-])c2)Oc2cc(O)ccc21	?	2%	?	2%	-4%	?
Cc1ccc(C(C2=C(O)CC(C)(C)CC2=O)C2C(=O)CC(C)(C)CC2=O)o1 (stereo unspecified)	-11	50µM*	-1%	6µM*	3%	15%
Cc1cc(C)cc(NS(=O)(=O)c2ccc3c(c2)C(C)(C)C(=O)N3C)c1	-3	-21%	5%	27µM*	?	11%
CCOC(=O)C1C(=O)NC(SC)=C(C#N)C1c1ccccc1F (stereo unspecified)	nt	-14%	-4%	-16%	-10%	0%
O=C1CCC(C(=O)Nc2ccccc2)N1 (stereo unspecified)	4	1%	0%	-19%	0%	12%
Cn1c(C(=O)NCc2ccc(F)cc2)cc2cc(S(=O)(=O)N3CCCCC3)ccc21	nt	9%	nt	nt	-3%	nt
CCOCCc1nnc(NC(=O)c2cc(OC)c(OC)c(OC)c2)s1	6	-12%	-2%	-12%	-5%	21%
CCCN1CNc2c(c(=O)[nH]c(=S)n2CCc2ccc(OC)cc2)C1	nt	0%	nt	nt	nt	nt
CCOC(=O)N1CCN(c2ncc(C(F)(F)F)cc2Cl)CC1	3	-5%	1%	-16%	-2%	1%
O=C(/C=C/c1ccc(Cl)cc1)NC(=S)Nc1ccc(C(=O)O)cc1	-27	-19%	-1%	30µM*	-7%	1%
Cc1c(Cl)c(C(=O)NNC(=S)NCc2ccco2)nn1C	0	16%	-4%	-22%	-1%	0%
COc1cc(/C=C2\Oc3cc(O)ccc3C2=O)ccc1O	-61*	2%	?	11%	?	?
COc1cc([N+](=O)[O-])ccc1NC(=S)NC(=O)CC(C)(C)C	-1	-2%	-1%	27µM*	1%	-3%
CCc1ccc(NC(=O)CC2C(=O)N(c3ccc(Cl)cc3)C(=O)N2Cc2cccs2)cc1 (stereo unspecified)	nt	5%	nt	nt	-10%	nt
